Screening data as filed in PubChem.
VACV mCherry inh: qHTS for Stage-Specific Inhibitors of Vaccinia Orthopoxvirus: mCherry Reporter Primary qHTS. Vaccinia virus mCherry reporter infection, fluorescence. actives 0.63% (n = 310,000). Potency, µM (titrated, usually from 36.5 µM), without a hit: at the highest dose activity change, negative = inhibition, hits mostly inhibitors; calls by dose curve; tested in A549 cells; further: potency means the concentration at half of the fitted maximal effect; nearly all actives have a fitted effect of over 35% in size
HCV inhibitor: qHTS Assay for Inhibitors of Hepatitis C Virus (HCV). Huh7.5.1 HCVcc-Cre infection, luciferase reporter, 44 h. actives 3.4% (n = 340,000). Potency, µM (highest dose often 41.8 µM), for inactives: top-dose activity change, negative = inhibition, most hits filed as inhibitors. AID 651820, 2012; further: potency means the concentration at half of the fitted maximal effect
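HCVcc-Cre virus at an moi near 0.5 was added right after compound to cells cultured 4 h from seeding (1,000 cells/well). Luciferase activity was determined 44 h later, 15 min after substrate addition at RT.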
Sm TGR block: qHTS Assay for the Inhibitors of Schistosoma Mansoni Peroxiredoxins | Schistosoma mansoni thioredoxin glutathione reductase (TGR), Q962Y6 | purified TGR, DTNB reduction, TNB absorbance 405 nm | Potency, µM (top dose mostly 114 µM), for inactives: at the highest dose activity change, negative = inhibition, hits mostly inhibitors | actives 3% (n = 360,000) | AID 485364, 2010; further: potency means the concentration at half of the fitted maximal effect; nearly all actives have a fitted effect of over 60% in size
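Kinetic colorimetric format: TGR-catalysed, NADPH-driven DTNB reduction monitored via TNB absorbance. Enzyme dispensed at 20 nM; compound exposure 15 min at room temperature before reaction start.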
FMDV inh: High Throughput Screening for Foot and Mouth Disease Virus Antivirals; actives 1.2% (n = 410,000); FMDV antiviral cell-based qHTS; Potency, µM (highest dose often 57.9 µM), for inactives: top-dose activity change, negative = inhibition, usual class: inhibitors; calls by dose curve; tested in HEK293T cells; further: read-out not given here; potency means the concentration at half of the fitted maximal effect; nearly all actives have a fitted effect of over 45% in size
Vaccinia Venus: qHTS for Stage-Specific Inhibitors of Vaccinia Orthopoxvirus: Venus Reporter Primary qHTS | Vaccinia virus Venus reporter expression, fluorescence | Potency, µM (series often up to 36.5 µM), for the others: top-dose activity change, negative = inhibition, most hits filed as inhibitors | actives 0.46% (n = 330,000) | AID 720580, 2013; calls by dose curve; tested in A549 cells; further: potency means the concentration at half of the fitted maximal effect; nearly all actives have a fitted effect of over 30% in size
HCMV antiviral: qHTS Assay for inhibitors of the human cytomegalovirus (HCMV). HFF cells, HCMV-luciferase reporter, 72 h; hits give low values. activity change, negative = inhibition, % at 57.5 µM. actives 4.5% (n = 410,000). AID 1259415, 2018; in the data active means activity change below about -60%; inconclusive means no clear call, values can overlap the other calls; inactive means above about -39%
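Screen run at 2 compound doses on HFFs infected with reporter HCMV, MOI 1 PFU/cell. Luciferase activity from cell lysates at 72 h post infection gave inhibition relative to buffer-only and Salinomycin wells.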
* = called active by the depositor; i = inactive; ? = inconclusive; / = no result shown; + = active, no number; [ ] = another dose, or the depositor's remark. This is a sample that favours compounds with a hit; in the whole collection about 9.3% have one here. Unless noted, the call rests on the fitted dose curve; in most records, active means well fitted curve in the direction sought with a large enough effect; inconclusive means small, poorly fitted or top-dose-only effect, or another doubt; inactive means no such curve, though single readings can be large; an effect the other way counts as inactive or inconclusive. On the % scale 0 is the no-effect control and ±100 the full control effect.

SMILES	VACV mCherry inh	HCV inhibitor	Sm TGR block	FMDV inh	Vaccinia Venus	HCMV antiviral
Clc1nc(-c2ccccn2)nc2scc(-c3ccccc3)c12	-8%	?	-12%	?	-15%	-66*
Nc1ccccc1SC(CC(=O)c1ccccc1)c1cccc([N+](=O)[O-])c1 (stereo not given)	-28%	/	/	-49%	-12%	43
CCOc1ccc(N(CC(=O)N2CCCC2)S(=O)(=O)c2c(C)noc2C)cc1	35%	12%	-1%	-15%	-4%	13
COc1ccc(Cl)cc1NC(=O)CCS(=O)(=O)c1nc(-c2cccs2)cc(C(F)(F)F)n1	-22%	/	-27%	32µM*	-19%	-94*
Cc1csc2ncnc(N3CCN(C(=S)Nc4ccc(F)cc4F)CC3)c12	?	?	2%	?	?	-77*
CCN(c1ccccc1)S(=O)(=O)c1cc(NC(=O)Nc2ccccc2C#N)ccc1Cl	?	?	-10%	?	-29%	-68*
CN(C)CC1CCCCC1OC(=O)c1ccc(Br)cc1 (stereo not given)	-5%	?	1%	-15%	-7%	47
CCOC(=O)/C=C/COc1ccccc1[N+](=O)[O-]	-26%	3%	2%	60%	-22%	-63*
COc1ccc(C(=O)NCCc2ccc(Cl)cc2)cc1S(=O)(=O)N1CCCCC1C (stereo not given)	/	8.9µM*	-6%	0%	/	?
CC(NC(=O)CCc1nnc(-c2ccc(-c3ccccc3)cc2)o1)c1nc2ccccc2[nH]1 (stereo not given)	-16%	-35%	?	?	-13%	-68*
Cc1nc2ccc(NS(=O)(=O)c3cccc([N+](=O)[O-])c3)cc2s1	-12%	11µM*	/	-8%	0%	?
O=C(CSc1nnc(-c2ccccc2)c(-c2ccccc2)n1)NC1CCCC1	-2%	/	-2%	-11%	-5%	0
COc1ccc(CN2CCN(C(=O)c3ccc(S(=O)(=O)N4CCCCCC4)cc3)CC2)cc1	-4%	?	1%	20µM*	-15%	-75*
Cn1c(=O)c2nncnc2n(C)c1=O	i	-4%[0.335 µM]	0%	-16%	-8%	-35
CO[C@@]12[C@H](COC(N)=O)C3=C(C(=O)C(C)=C(N)C3=O)N1C[C@@H]1N[C@@H]12	?	6%	-8%	-13%	?	24
CN(C)c1ccc(NC(=O)CSc2nnc(-c3cccs3)n2Cc2ccco2)cc1	/	-8%	-30%	13%	/	-36
O=C1CCCN1c1ncc(S(=O)(=O)c2ccc([N+](=O)[O-])cc2)s1	11µM*	?	49%	?	?	-23
O=C(NCC1CCCCC1)c1cc2ccccc2cc1O	?	13µM*	1%	3%	-24%	-75*
Cc1cc(C)c(C(=O)COC(=O)c2cc([N+](=O)[O-])ccc2N2CCOCC2)cc1C	-11%	-22%	-17%	-5%	3%	2
Cc1nc(SCC(=O)NC(=O)NC2CCCCC2)nc(C)c1C	-2%	?	7%	20%	-1%	-23
N#CC(c1cccc(C(F)(F)F)c1)(c1ncc(C(F)(F)F)cc1Cl)N1CCOCC1 (stereo not given)	/	8%	4%	-24%	/	-64*
COc1ccc(C2CC(c3ccccc3)=NN2C(=O)COC(=O)c2cccc(N)c2)cc1 (stereo not given)	/	?	/	-18%	/	41
COC(=O)C[C@H]1CC[C@@H](NC(=O)Nc2c(C)noc2C)[C@@H](CO)O1	-2%	/	/	-11%	29%	-65*
COc1cc(NS(=O)(=O)c2ccc(F)cc2)c(OC)cc1NC(=O)C1CC1	/	/	-30%	/	/	/
COc1ccc(C(=O)NC(C)CCc2ccccc2)cc1[N+](=O)[O-] (stereo not given)	-24%	?	13%	-24%	-20%	-6
SMILES	VACV mCherry inh	HCV inhibitor	Sm TGR block	FMDV inh	Vaccinia Venus	HCMV antiviral
O=C(/C=C/c1ccc([N+](=O)[O-])cc1)Nc1cccc(S(=O)(=O)NC2=NCCCCC2)c1	-21%	25µM*	/	?	?	-39
COc1ccc(-c2sc3cc4c(cc3c2C#Cc2cncn2C)OCO4)cc1	?	5µM*	/	3%	-20%	-3
Cc1ccc(S(=O)(=O)N2CCC[C@H]2C(=O)Oc2ccccc2)cc1	0%	7%	/	0%	-1%	-34
COc1ccc(N(C(=O)c2ccccc2OC)C2C=CS(=O)(=O)C2)c(OC)c1 (stereo not given)	-2%	8%	-22%	/	-9%	33
CC(C)(C)c1ccc(-n2nc(C(N)=O)c(O)cc2=O)cc1	-6%	21%	0%	-10%	-23%	3
CCCOc1ccc(-c2nc(C#N)c(N3CCc4ccccc4C3)o2)cc1	/	0%	7%	11%	/	-2
O=Cc1ccc(/C=C2/C=Cc3ccccc32)cc1	22%	/	/	/	-7%	/
CCN(CC)C(C)CN1c2ccccc2Sc2ccccc21 (stereo not given)	-29%	/	/	28µM*	?	/
CCn1cc(C(=O)O)c(=O)c2cnc(N3CCN(C(=S)NC(=O)c4ccc(Cl)cc4Cl)CC3)nc21	i	-17%	8%	-15%	-2%	44
COc1cc(C(=O)Nc2ccc3c(c2)OCCO3)ccc1OC(C)C	/	13µM*	-7%	-3%	-21%	108
C/C(N=Nc1nc2ccccc2s1)=N\Nc1ccccc1O	?	?	0%	-17%	-4%	?
CC1CCCC(O)(C(C(=O)O)c2ccccc2)C1 (stereo not given)	i	12%	/	-13%	5%	-30
CC(Oc1ccccc1)C(=O)NC1CCCCCCC1 (stereo not given)	i	6%	3%	-9%	-4%	-10
CCOc1ccc(OCCCC(=O)Nc2cc(Cl)ccc2-n2cncn2)cc1	/	?	-1%	?	/	-72*
O=c1c2ccccc2[nH]c(=S)n1CCCN1CCN(c2ccccc2)CC1	?	-21%	0%	-30%	7%	-67*
CN(C)CCNc1ncnc2oc(-c3ccccc3)c(-c3ccccc3)c12	/	3.2µM*	0%	?	/	?
CCc1cc(=O)oc2cc3occ(C)c3cc12	-10%	?	0%	-22%	-6%	17
C=CCC[C@H](Cc1ccc(F)cc1)C(=O)OC[C@@H](Cc1c[nH]c2ccccc12)NC(=O)[C@@H](CC=C)CC(=O)N(CCO)Cc1ccccc1	13µM*	?	/	?	11µM*	39
Cn1cc([N+](=O)[O-])c(C(=O)Nc2ccc3nc(-c4ccccc4)[nH]c3c2)n1	?	?	-4%	17%	?	-83*
O=C(NCc1ccc(F)cc1)c1cc(C2CCCCN2C(=O)c2ccc3c(c2)CCO3)on1 (stereo not given)	-10%	/	/	-9%	-13%	-2
